Data: PubChem BioAssay (NCI)
About 83,000 compounds went through this panel and 20% of them were active in at least one assay; those are over-represented in the sample as a whole.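 Each cell line was grown in a 96-well plate and treated with one concentration of compound for 48 hours. Values below 10 were considered active.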 Activity calls are given as the source filed them.

system: A498 renal; assay: NCI-60 one-dose screen, 48 h (100 = growth as untreated, 0 = no growth, -100 = all killed); details: 10 µM unless noted
Method: Growth inhibition of the A498 human tumor cell line is measured as a screen for anti-cancer activity. Cells are grown in 96 well plates and exposed to the test compound for 48 hours. Compounds are tested at a single concentration, which is 10^-5 M for most compounds. The reported endpoint is percent growth (GI% or GIPRCNT), where numbers from 0 - 100% represent growth inhibition, and numbers from -100% - 0 represent cell death. For example, a value of 40 represents 60% growth inhibition. A value of 0 means no net growth occurred over the course of the experiment. A value of -40 indicates 40% of cells at the beginning of the experiment died by the end of the experiment. A value of -100 means all cells are dead at the end of the experiment.
NCI-60 Human Tumor Cell Lines Screen was performed using the standard one-dose NCI protocol, which is described in more detail at https://dtp.cancer.gov/discovery_development/nci-60/default.htm.
Compounds with GIPRCNT values below 10 were considered active. Activity score was based on GIPRCNT using the following formula: […]
Score is 0 for GIPRCNT values of 100 or above, 50 for GIPRCNT values of 0, and 100 for GIPRCNT values of -100.

**Q.** For O=C1OC(c2ccc(-c3ccccc3)cc2)=C/C1=C/c1cccs1, which growth is on record?
**A.** The growth was 97.1% (inactive).

**Q.** O=C1c2ccccc2-c2c1nc1ccccc1[n+]2[O-] was tested. Which growth did it give?
**A.** Its growth is 103% (inactive).

**Q.** Which growth does the source give for CCOC(=O)c1cc(-c2cccnc2)nc2c(Cl)cc(Cl)cc12 here?
**A.** Its growth is 103% (inactive).

**Q.** For O=C(CSc1nc2c(n1Nc1ccccc1)-c1ccccc1SC2)Nc1nc(-c2ccc(Cl)cc2)cs1, which growth is on record?
**A.** Its growth is 55% (inactive).

**Q.** Which growth does the source give for Fc1ccc(-c2nc(Nc3ccc(-c4nc5ccccc5[nH]4)cc3)nc(N3CCOCC3)n2)cc1 here?
**A.** Its growth is -81.5% (active).

**Q.** How did the growth turn out when COc1ccc(-c2cc(Cc3cccs3)c(=O)n(Cn3cncn3)n2)cc1 was run?
**A.** The growth was 83.5% (inactive).

**Q.** With CC12CCC3C(CCC4CC(=O)/C(=C\O)CC43C)C1CCC(=O)O2 (stereo not given) as the compound, how does the growth read?
**A.** Its growth is 115% (inactive).

**Q.** Which growth does the source give for Cc1nc(N)[nH]c(=O)c1C here?
**A.** Its growth is 216% (inactive).

**Q.** How did the growth turn out when O=C1Nc2ccccc2C12Nc1cc(Cl)ccc1S2 (stereo not given) was run?
**A.** Its growth is 107% (inactive).

**Q.** Which growth does the source give for Cn1cc(-c2csc(-c3c[nH]c4ncccc34)n2)c2cc(Br)cnc21 here?
**A.** The growth was 71.7% (inactive).

**Q.** For Nc1ccccc1-c1ccc([N+](=O)[O-])cc1, which growth is on record?
**A.** The growth was 75.9% (inactive).

**Q.** For O=C(Oc1ccc[nH]c1=O)c1cccc(Cl)c1, which growth is on record?
**A.** The growth was 127% (inactive).

**Q.** For O=C(/C=C/c1cc2ccccc2[nH]c1=O)c1ccc(O)cc1, which growth is on record?
**A.** Its growth is 56.2% (inactive).

**Q.** For O=C1OCCCCCCCCCC#Cc2ccccc21, which growth is on record?
**A.** The growth was 98.3% (inactive).

**Q.** Which growth does the source give for O=C(Cc1ccccn1)C(F)(F)C(F)(F)C(F)(F)F here?
**A.** The growth was 126% (inactive).

**Q.** With COc1cc2c(-c3nc4cc(Cl)c(F)cc4s3)cc(=O)oc2c(C)c1OC as the compound, how does the growth read?
**A.** Its growth is 8.7% (active).

**Q.** CN(C)c1ccc(/C=C\c2ccnc3ccccc23)cc1 was tested. Which growth did it give?
**A.** Its growth is 63.9% (inactive).

**Q.** O=C(c1ccccc1)c1ccccc1Cl was tested. Which growth did it give?
**A.** Its growth is 86.1% (inactive).

**Q.** CCC(c1ccccc1)c1noc(CCN(CC)CC)n1 (stereo not given) was tested. Which growth did it give?
**A.** The growth was 101% (inactive).

**Q.** Clc1ncn[nH]1 was tested. Which growth did it give?
**A.** Its growth is 106% (inactive).

**Q.** For CC1=CSC2=NCCN12, which growth is on record?
**A.** Its growth is 118% (inactive).

**Q.** How did the growth turn out when Cc1nc2c(O)cccc2cc1CO was run?
**A.** The growth was 131% (inactive).

**Q.** Which growth does the source give for O=C(Nc1ccncc1)C(=O)c1cn(S(=O)(=O)c2cccc(F)c2)c2ccccc12 here?
**A.** The growth was 60.2% (inactive).

**Q.** With COc1cc(/C=C/C(=O)c2c(-c3ccc(Cl)cc3)nc3sc(C)nn23)cc(OC)c1OC as the compound, how does the growth read?
**A.** Its growth is 85.5% (inactive).

**Q.** For CCC1=C(c2ccc(OC)cc2)C(C)Oc2cc(OC(C)=O)ccc21 (stereo not given), which growth is on record?
**A.** The growth was 90.7% (inactive).

**Q.** With CO[C@H]1CC(O[C@@H]2/C(C)=C/C[C@@H]3C[C@@H](C[C@]4(CC[C@H](C)[C@@H](C5CCCCC5)O4)O3)OC(=O)[C@@H]3C=C(C)/C(=N/O)[C@H]4OC/C(=C\C=C\[C@@H]2C)[C@]43O)O[C@@H](C)C1O (stereo not given in full) as the compound, how does the growth read?
**A.** The growth was -96.2% (active).

**Q.** Cc1cc2c(cc1[N+](=O)[O-])NC(CNC(C)C)CC2 (stereo not given) was tested. Which growth did it give?
**A.** The growth was 102% (inactive).

**Q.** With CCC(C)CC(C)C(=O)c1c(O)ccn(O)c1=O (stereo not given) as the compound, how does the growth read?
**A.** Its growth is 115% (inactive).

**Q.** Which growth does the source give for S=C(c1ccccc1)N1CCN(c2cccc(Cl)c2)CC1 here?
**A.** The growth was 64.6% (inactive).

**Q.** With O=c1ccn(C2OC(CO)C(O)C2F)c(=O)[nH]1 (stereo not given) as the compound, how does the growth read?
**A.** Its growth is 110% (inactive).

**Q.** For CCCc1cc(=O)n2c(C(=O)Nc3ccccc3OC)c(C(=O)Nc3ccc(F)cc3)sc2n1, which growth is on record?
**A.** The growth was 90% [30 µM] (inactive).

**Q.** How did the growth turn out when CC(=O)c1cc(C(=O)c2ccc3c(c2)Sc2ccccc2N3)c2c(C)cc(C)cn12 was run?
**A.** Its growth is -27.3% (active).

**Q.** With S=C1SCN(Cc2ccccc2)CN1Cc1ccco1 as the compound, how does the growth read?
**A.** The growth was 99% (inactive).

**Q.** Which growth does the source give for COc1cc(/C=C/C(=O)c2c(-c3ccc(F)cc3)nc3sc(C)nn23)cc(OC)c1OC here?
**A.** The growth was 85.2% (inactive).

**Q.** Which growth does the source give for CCCc1cccc(CCC)c1O here?
**A.** The growth was 95.5% (inactive).

**Q.** How did the growth turn out when Cn1[nH]cc(/C=N/C(N)=O)c1=O was run?
**A.** Its growth is 104% (inactive).

**Q.** With O=C(OCCBr)c1ccc(Cl)c([N+](=O)[O-])c1 as the compound, how does the growth read?
**A.** Its growth is 97.6% (inactive).

**Q.** For CN(C(=O)c1ccccc1)N(C)C(=O)c1ccccc1, which growth is on record?
**A.** Its growth is 100% (inactive).

**Q.** How did the growth turn out when O=Nc1ccc(O)c(=O)cc1 was run?
**A.** The growth was 145% (inactive).

**Q.** How did the growth turn out when CC1(C)OC(=O)C(=Cc2ccccc2Br)C(=O)O1 was run?
**A.** Its growth is 105% (inactive).
